Test results published in PubChem BioAssay AID2716 (Broad Institute, 2010).
“And” between values parts separate entries of the source, which are not always exact repeats. Equal entries are not always repeated. The campaign covered roughly 320,000 compounds. About 3,300 (1%) were called active.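 Rule for the calls: active = every valid replicate shows activation above 250% relative to neutral control wells; inactive = the rest, any valid replicate at or below 250%.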 The list comes from a sample in which actives are over-represented; it also holds similar structures and randomly drawn compounds.

Assay: yeast Mot1-301 growth rescue at high temperature, primary screen, SUMOylation pathway inhibitor project, S. cerevisiae, ATP luminescence, 38.5C (AID 2716);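 note: OY570 slx delta 5 strain wells were the positive control but not used for scaling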
Settings: S. cerevisiae Mot1-301 growth rescue, at 18.8 µM, hits give high values, percent above DMSO median, 100 means doubled

| Structure (SMILES) | growth rescue |
| --- | --- |
| O=C(NCCN1CCOCC1)c1cccc(S(=O)(=O)Nc2ccc(F)cc2)c1 | 18.1% (inactive) |
| N#CC(C#N)=CN=c1ccn(Cc2ccc(Cl)cc2Cl)cc1 | 813% (active) |
| CO/N=C(\C(=O)N[C@@H]1C(=O)N2C(C(=O)O)=C(COC(C)=O)CS[C@H]12)c1csc(N)n1 (stereo in doubt) | -1.64% (inactive) and 233% (inactive) |
| COc1ccc(OC)c(CNC(=O)c2cc(=O)[nH]c3ccc(S(=O)(=O)N4CCCC4)cc23)c1 | 46.7% (inactive) |
| O=C(c1ccc(F)cc1)c1c[nH]c(C(=O)NCc2cccnc2)c1 | -16% (inactive) |
| CCOc1c(OC)cc(C2C(C#N)=C(N)Oc3n[nH]c(-c4ccncc4)c32)cc1OC (stereo not drawn) | 365% (inactive) |
| O=C(NNC(=O)c1ccc(-n2cncn2)c([N+](=O)[O-])c1)c1ccccc1 | 126% (inactive) |
| O=C(CNC(c1ccccc1)c1ccccc1)Nc1ccc(F)cc1 | 14.1% (inactive) |
| O=C(Cn1c(=O)sc2ccccc21)Nc1ccc2c(c1)OCCO2 | 284% (active) |
| CCOCCCNCc1ccc(OCc2ccc(F)cc2)c(OC)c1 | 445% (active) |
| Cc1c(Cl)cccc1NC(=O)CCC(=O)N/N=C/c1ccco1 | 2.23% (inactive) |
| O=C(CSCc1cccs1)N1CCCC1 | -5.87% (inactive) |
| COc1ccccc1Nc1nnc(SC(C)C(=O)NC2CC2)s1 (stereo not drawn) | -11.6% (inactive) |
| C=Cc1ccc(C(=O)N2CCCC(CCC(=O)N3CCN(c4ccccn4)CC3)C2)cc1 (stereo not drawn) | -28.8% (inactive) |
| Cc1cc(C)c2nc(-c3cccnc3)cc(C(=O)Nc3ccc(S(=O)(=O)Nc4onc(C)c4C)cc3)c2c1 | 404% (active) |
| Cc1csc2nc(O)c(C(=O)NCCN3CCOCC3)c(=O)n12 | 25.8% (inactive) |
| COc1ccccc1OC(C)C(=O)Nc1ccc(S(=O)(=O)Nc2nccs2)cc1 (stereo not drawn) | 7.27% (inactive) |
| CCC(C)(C)NC(=O)C(c1cccc(OC)c1OC)N(CC(C)C)C(=O)CCC(=O)Nc1cc(C)on1 (stereo not drawn) | 13.1% (inactive) |
| Cc1cc(Br)ccc1NC(=O)c1sc2ncn(CC(=O)N3CCN(c4ccccn4)CC3)c(=O)c2c1C | -24.4% (inactive) |
| CCCn1nc(C(=O)NNC(=O)CCOc2ccccc2OCC)c2ccccc2c1=O | 2.71% (inactive) |
| COc1ccc2c(CC(=O)NNC(=O)c3ccccc3F)coc2c1 | 9.24% (inactive) |
| Cc1ccc(C(=O)N/C(=C\c2ccc(F)cc2)C(=O)NCCN2CCOCC2)cc1 | 49.4% (inactive) |
| CC(C)NC(=O)Nc1cccc2c1O[C@@H](CN(C)S(=O)(=O)c1ccc(F)cc1)[C@@H](C)CN([C@H](C)CO)C2=O | -15.3% (inactive) |
| CSc1ncnc2sc(C)c(C)c12 | -17.7% (inactive) |

| Structure (SMILES) | growth rescue |
| --- | --- |
| COc1ccc(CCNC(=O)CCC(=O)NC2CCCCC2)cc1OC | 26.5% (inactive) |
| CCCCCCCCc1c(O)nc(-n2[nH]c(C)c(CCO)c2=O)[nH]c1=O | 605% (active) |
| COc1ccc(NC(=O)c2cc3nc(-c4ccccc4)cc(C)n3n2)cc1OC | 50% (inactive) |
| Cc1ccc2c(c1)C(O)(CC(=O)c1cccnc1)C(=O)N2 (stereo not drawn) | 1220% (active) |
| Cc1nn(CCOc2ccccc2)c(=O)n1-c1ccccc1F | 1160% (active) |
| Cc1nc2ccccc2n1C(=O)N1CCOCC1 | -12.1% (inactive) |
| O=C(Cc1ccccc1Cl)N1CCOCC1 | 9.61% (inactive) |
| Nc1nc(SCCOc2ccccc2)n[nH]1 | -18.7% (inactive) |
| Nc1nc(SCc2cccc(Br)c2)n[nH]1 | 332% (active) |
| CC(C)CC(=O)Nc1nnc(S(=O)(=O)N(C)c2ccc(Cl)cc2)s1 | -15.6% (inactive) |
| CCOc1ccc(C(C(=O)NC2CCCC2)N(C(=O)c2snc(C(N)=O)c2N)C2CCCC2)cc1 (stereo not drawn) | 922% (active) |
| O=C(CN1C(=O)/C(=C/c2ccccc2F)Sc2ccccc21)NCc1cccnc1 | -3.97% (inactive) |
| COC(=O)c1cccc(N(C(=O)CNC(=O)c2cccs2)C(C(=O)NCC2CCCO2)c2ccc(OC)c(OC)c2)c1 (stereo not drawn) | -4.04% (inactive) |
| CN1CCN(C(=O)C2C3C=CC(C3)C2C(=O)O)CC1 (stereo not drawn) | 0.946% (inactive) |
| O=C1CCC/C(=N\NC(=O)NC2CCCCC2)C1 | -14.5% (inactive) |
| COC(=O)CCCC1=CC2=CC(=O)C(C)(OC(=O)c3cccs3)C(=O)C2=CN1CC1CC1 (stereo not drawn) | 414% (inactive) |
| Cc1ccc(-n2c(SCC(=O)NCCC3=CCCCC3)nc3n[nH]c(C)c3c2=N)cc1Cl | 4.94% (inactive) |
| O=c1c2ccccc2nnn1CSc1nnnn1-c1ccccc1 | 0.362% (inactive) |
| COc1cc(/C=N/O)cc(Br)c1OCc1cccc(Cl)c1 | -7.89% (inactive) |
| COc1ccccc1N1CCN(C(=O)C(=O)N/N=C/c2ccccc2F)CC1 | 490% (active) |
| COc1cc2ccccc2cc1C(=O)Nc1ccc(N2CCOCC2)cc1 | 4.29% (inactive) |
| COc1cccc(CNC(=O)Cn2c(=O)oc3cc(S(=O)(=O)N4CCCCC4)ccc32)c1 | 4.01% (inactive) |
| Cc1ccc(N(C(=O)c2ccc(CN3CCOCC3)o2)C(C(=O)NCCC(C)C)c2cccs2)c(C)c1 (stereo not drawn) | -1.16% (inactive) |
| CC1CCCCN1C(=O)Cn1c(=O)oc2cc(S(=O)(=O)N3CCCCC3)ccc21 (stereo not drawn) | 12% (inactive) |

| Structure (SMILES) | growth rescue |
| --- | --- |
| CC(=O)N1CCc2cc(Br)cc(S(=O)(=O)CCC(=O)Nc3c(C)n(C)n(-c4ccccc4)c3=O)c21 | 461% (active) |
| CCc1cc(=O)oc2cc(C)cc(OC(C)C(=O)O)c12 (stereo not drawn) | -0.434% (inactive) |
| COc1cccc2cc(C(=O)N(C)C)c(=O)oc12 | 0.334% (inactive) |
| Cc1cc(C)c(S(=O)(=O)Nc2c(C)n(C)n(-c3ccccc3)c2=O)cc1[N+](=O)[O-] | -5.42% (inactive) |
| O=C(CSCc1ccc(Cl)cc1)N1CCCCC1 | 1570% (active) |
| O=C(OCCN1C(=O)c2ccccc2C1=O)[C@@H]1CC(O)CN1S(=O)(=O)c1ccccc1[N+](=O)[O-] (stereo partly drawn) | -16.3% (inactive) |
| COCC1CCN(C(=O)CCc2nnc(C3(c4ccc(Cl)cc4)CCC3)o2)C1 (stereo not drawn) | -10.9% (inactive) |
| CC(C)n1c(NCc2c[nH]c3ccccc23)nc2ccccc21 | 5.8% (inactive) |
| COc1ccc(F)cc1S(=O)(=O)NCC(c1ccc2c(c1)OCO2)N1CCN(C)CC1 (stereo not drawn) | 72.2% (inactive) |
| Fc1ccccc1-c1cc2cc3c(cc2cn1)OCO3 | 579% (active) |
| COc1ccc(N(CC(=O)Nc2cc(OC)ccc2OC)S(=O)(=O)c2c(C)noc2C)cc1 | 0.112% (inactive) |
| COc1ccc(/C=N/OCc2ccccc2C#N)c(OC)c1 | 31.4% (inactive) |
| CN(CCO)c1ccc(/C=N/Nc2nncc3ccccc23)cc1 | 20.6% (inactive) |
| N#CC1=C(N)Oc2[nH]c(=S)[nH]c(=O)c2C12C(=O)Nc1ccccc12 (stereo not drawn) | -12% (inactive) |
| Cc1ccc2c(c1)N(CC(=O)NCC1CCCO1)C(=O)CO2 (stereo not drawn) | 346% (active) |
| CCN(CCn1cccn1)C(=O)CC1C(=O)NCCN1Cc1cccc(OC)c1OC (stereo not drawn) | -10.6% (inactive) |
| COCCCN1C(=O)c2ccc(C(=O)OCC(=O)NCc3ccccc3OC)cc2C1=O | -4.61% (inactive) |
| NS(=O)(=O)c1ccc(CNC(=S)NC(=O)c2ccco2)cc1 | -10.3% (inactive) |
| O=C(COc1ccc([N+](=O)[O-])cc1Cl)Nn1cnnc1 | 88.2% (inactive) |
| COc1ccc(CNCCCO)cc1OC | -14.2% (inactive) |
| COc1cccc(C(CC(=O)NCCN2CCOCC2)NS(=O)(=O)c2ccc(C)cc2)c1OC (stereo not drawn) | -1.44% (inactive) |
| O=C(Nc1ccccn1)C1CCN(S(=O)(=O)c2ccccc2)CC1 | -0.505% (inactive) |
| O=C(c1cccnc1)N1CCN(S(=O)(=O)c2cccs2)CC1 | -2.05% (inactive) |
| Cc1cccc(NC(=O)CN2CCN(C(=O)C3CCN(C(=O)/C=C/c4ccccc4)CC3)CC2)c1C | -7.86% (inactive) |

| Structure (SMILES) | growth rescue |
| --- | --- |
| CCOc1ccc(C(C(=O)NCCOC)N(CCOC)C(=O)CCC(=O)Nc2ccccn2)cc1 (stereo not drawn) | 0.544% (inactive) |
| O=C(Cc1ccc(-c2ccccc2)cc1)NC(c1ccccc1)c1ccccc1 | -3.02% (inactive) |
| Cc1ccc(CC2CC(=O)N(c3ccc4c(c3)OCCO4)C2=O)cc1 (stereo not drawn) | 1800% (active) |
| COc1ccc(C(=O)OCC(=O)c2ccc(C)c(S(=O)(=O)N3CCOCC3)c2)cc1OC | 625% (active) |
| Cc1cc(Nc2ccc(N3CCOCC3)cc2)c2cccc(C)c2n1 | -0.464% (inactive) |
| CCOC(=O)C1(Cc2cccc(OC)c2)CCCN(C(=O)CCSC)C1 (stereo not drawn) | -10.8% (inactive) |
| Cc1cc(Nc2ccc(C(=O)N3CCCCC3)cc2)c2cccc(C)c2n1 | 397% (inactive) |
| O=C(Nc1ccc(-n2ccnc2P(=O)(O)c2ccccc2)cc1)c1ccccc1Br | 46.7% (inactive) |
| CN(/C(=N/S(=O)(=O)c1cccs1)c1ccccc1)c1ccc(O)cc1 | 313% (inactive) |
| N/C(=N\OC(=O)Nc1ccccc1)c1ccno1 | 4.96% (inactive) |
| COc1ccccc1CCNC(=O)C(=O)NCCC1CCCCN1S(=O)(=O)c1cccs1 (stereo not drawn) | -12.1% (inactive) |
| COC(=O)C1CCN(CC(N)=O)CC1 | -5.03% (inactive) |
| Cc1cc(Br)ccc1NC(=O)c1cnc(N2CCN(c3ccccn3)CC2)c2ccccc12 | 1030% (active) |
| CCN(CC)CCCNC(=O)c1cc2c(=O)[nH]c3ccc(C)cc3c2s1 | 6.48% (inactive) |
| COc1ccc(S(=O)(=O)N2CCCCCC2)cc1NC(=O)Cc1ccc(OC)c(OC)c1 | -10.8% (inactive) |
| CCN(CC)C(=O)C(=O)Nc1cccc(Br)c1 | 1.06% (inactive) |
| COc1ccc(CCNC(=O)Cc2ccc(C)cc2)cc1OC | 102% (inactive) |
| COc1ccc(OCC(=O)N2CCN(C(=O)COc3ccccc3)CC2)cc1 | -6.56% (inactive) |
| COc1cccc(NC(=O)c2ccc(Cn3cc([N+](=O)[O-])cn3)o2)c1 | -22.4% (inactive) |
| CCC/C=C(\CCC)C(NC(=O)Cc1ccccc1)c1ccc(C(=O)OC)cc1 (stereo not drawn) | -14.4% (inactive) |
| COCc1c(C(=O)N/N=C\c2cccnc2)nnn1-c1nonc1N | 0.433% (inactive) |
